# A selection: hits, their analogues and other compounds. The true share with any hit is near 19%.
# TGFb inhibitor – inhibitors of TGF-b signaling. HepG2 CAGA-GFP TGF-b/SMAD3 reporter, GFP fluorescence, 18 h; TGF-beta stimulated, 500 pg/mL final. Potency, µM (top dose mostly 46.1 µM), without a hit: top-dose activity, negative = inhibition, most hits filed as inhibitors. 410,000 compounds, 1.2% hits. AID 588855; also: potency is read from the fitted curve at half-maximal effect; % is scaled to controls: 0 for no effect and ±100 for the full control effect; nearly all actives have a fitted effect of over 65% in size
#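 Per well, imaged GFP fluorescence of HEPG2 CAGA-GFP cells gives the signal; cells get compound, then TGF-beta (500 pg/mL final), 18 h at 37 degrees C; %Activity versus -TGF-beta and +DMSO controls.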
# HepG2 tox – kills HepG2 cells in TGF-b inhibitor counter-screen; HepG2 CAGA-GFP viability, ATP luminescence, 18 h; Potency, µM (top dose mostly 46.1 µM), for the others: at the top dose activity change, negative = cytotoxicity, actives largely listed as cytotoxic; 410,000 compounds, 0.76% hits; also: potency is read from the fitted curve at half-maximal effect
#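 HepG2 CAGA-GFP cells (1000/well, DMEM with 1% FBS) received compound, then TGF-beta at 500 pg/mL final, and were incubated 18 hours at 37 degrees C. Viability was read by CellTiter-Glo luminescence. Media-only wells were set as complete cell-killing and DMSO as no toxicity.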
# TDP1 cell CPT – DT40-hTDP1 cell growth loss with CPT | chicken DT40 Tdp1-/-;hTDP1 cells + 20 nM CPT, ATP luminescence, 48 h | Potency, µM (highest dose often 46.2 µM), for inactives: at the top dose activity change, negative = growth inhibition, most hits filed as inhibitors | 420,000 compounds, 12% hits | AID 686979; also: potency is read from the fitted curve at half-maximal effect; % is scaled to controls: 0 for no effect and ±100 for the full control effect; nearly all actives have a fitted effect of over 55% in size
#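 Chicken DT40 Tdp1-/- cells complemented with human TDP1, 400 cells/well, exposed to compounds plus 20 nM camptothecin for at least 48 h at 37 C; viability read as ATP content by CellTiter-Glo luminescence.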
# ASM inhibitor – inhibitors of human secretory acid sphingomyelinase; P17405; placental ASM, HMU-PC fluorogenic substrate, 60 min; Potency, µM (titrated, usually from 57.5 µM), for the others: top-dose activity change, negative = inhibition, actives largely listed as inhibitors; 340,000 compounds, 0.006% hits; also: potency is read from the fitted curve at half-maximal effect
# Target sequence (P17405 47-631 limits assumed): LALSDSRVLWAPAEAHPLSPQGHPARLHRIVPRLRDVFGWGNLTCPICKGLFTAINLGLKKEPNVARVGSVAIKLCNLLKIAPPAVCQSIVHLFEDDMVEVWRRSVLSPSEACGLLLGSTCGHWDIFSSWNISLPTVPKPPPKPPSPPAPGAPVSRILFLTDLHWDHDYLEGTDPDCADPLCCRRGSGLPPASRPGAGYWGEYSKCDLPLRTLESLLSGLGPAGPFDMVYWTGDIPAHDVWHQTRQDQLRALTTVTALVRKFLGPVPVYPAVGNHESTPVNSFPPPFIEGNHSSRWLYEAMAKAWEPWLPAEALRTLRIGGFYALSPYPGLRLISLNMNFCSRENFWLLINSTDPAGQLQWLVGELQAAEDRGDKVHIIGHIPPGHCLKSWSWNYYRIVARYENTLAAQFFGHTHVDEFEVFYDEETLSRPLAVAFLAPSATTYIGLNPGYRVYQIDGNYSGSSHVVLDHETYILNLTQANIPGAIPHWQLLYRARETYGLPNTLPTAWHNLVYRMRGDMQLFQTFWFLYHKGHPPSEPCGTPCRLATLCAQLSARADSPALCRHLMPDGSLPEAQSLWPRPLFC
#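 qHTS format. ASM enzyme prepared from human placenta hydrolyses the fluorogenic substrate HMU-PC0 (9 uM final) over 60 min at 37 °C after a 10 min compound preincubation.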
# IL-1B inflam inh – inhibitors of inflammasome signaling (IL-1 beta secretion); THP-1 LPS/ATP IL-1B secretion, AlphaLISA, 16 h; stronger effect = lower value; activity change, % at 57.5 µM; 360,000 compounds, 4.7% hits; in the data active = activity change below about -50%; inconclusive = mostly about -30% to -49%; also: % is scaled to controls: 0 for no effect and ±100 for the full control effect
#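 Secreted IL-1B measured by AlphaLISA bead assay after 16 h compound exposure of THP-1 cells; compounds (final up to 57.5 uM) added 1 h before LPS (250 ng/mL) and ATP (1.25 mM) stimulation; lower signal means less secretion.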
# DT40 TDP1 no CPT – qHTS for Inhibitors of human tyrosyl-DNA phosphodiesterase 1 (TDP1): qHTS in cells in absence of CPT. DT40 Tdp1-/- hTDP1 cells, no CPT, ATP luminescence, 48 h. Potency, µM (series often up to 46.2 µM), without a hit: top-dose activity change, negative = growth inhibition, usual class: inhibitors. 420,000 compounds, 15% hits; also: potency is read from the fitted curve at half-maximal effect; % is scaled to controls: 0 for no effect and ±100 for the full control effect; nearly all actives have a fitted effect of over 55% in size
#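 A cellular qHTS used chicken DT40 cells lacking endogenous Tdp1 but carrying stably transfected human TDP1. Compounds were applied without camptothecin, and cell growth kinetics were judged by ATP-dependent luminescence after ≥48 hr.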
# Active calls of the source: *; i = inactive; u = inconclusive; x = no result given. Unless noted, calls follow the shape of the dose curve; as a rule, active = well fitted curve in the direction sought with a large enough effect; inconclusive = small, poorly fitted or top-dose-only effect, or another doubt; inactive = no such curve, though single readings can be large; an effect the other way counts as inactive or inconclusive.
SMILES,TGFb inhibitor,HepG2 tox,TDP1 cell CPT,ASM inhibitor,IL-1B inflam inh,DT40 TDP1 no CPT
O=C(NC(CSCc1ccccc1)C(=O)N/N=C/c1ccc(O)cc1O)c1ccc([N+](=O)[O-])cc1 (stereo not given),u,-61%,7.1µM*,u,113,4.5µM*
COc1ccc(-n2nc3c(c2NC(=O)c2ccc(S(=O)(=O)N4CCOCC4)cc2)CS(=O)C3)cc1 (stereo not given),-2%,-12%,2%,-4%,1,3%
CCOC(=O)C1=NN(c2ccccc2)C2(S1)SC(C(C)=O)=C(C)N2c1ccccc1 (stereo not given),-6%,-29%,u,-10%,-20,15µM*
COc1ccc(NS(=O)(=O)Cc2ccccc2)cc1OC,7%,3%,-11%,1%,0,-20%
COc1ccccc1NC(=O)NCCCN1CCN(c2cccc(Cl)c2)CC1,-12%,-38%,u,1%,u,u
O=C(c1cc(C(=O)NCCc2ccccc2)c(=O)n(CCc2ccccc2)c1)c1cc(Cl)ccc1O,u,-6%,u,-20%,0,15µM*
CCOCCCNc1ncnc2c1[nH]c1ccccc12,0%,-24%,10µM*,3%,0,16µM*
Cc1nc2scc(C)n2c(=O)c1S(=O)(=O)N1CCN(c2ccccn2)CC1,-18%,-5%,-1%,3%,44,u
O=C(C1CCN(S(=O)(=O)c2ccccc2)CC1)N1CCCCC1,4%,7%,7%,-17%,-3,-24%
Cc1ccc(CN(c2ccc(C(=O)Nc3ccc4c(c3)OCO4)cc2)S(C)(=O)=O)cc1,0%,-1%,1%,-10%,-4,9%
Cc1cccc(C)c1NC(=O)c1cccc2c1C(=O)N(C1CCCCC1)C2,u,-15%,7.3µM*,-5%,-62*,16µM*
CCNc1nc(C)c2cc(Br)c(=O)n(CC)c2n1,31%,2%,3.7µM*,i,-2,2.9µM*
Cc1ccccc1Nc1c(-c2ccc(O)cc2)nc2c(C)cccn12,u,-44%,16µM*,x,x,u
CCCc1nc2oc3c(NCCN(C)C)ncnc3c2c2c1CCCC2,u,-85%,18µM*,-15%,0,16µM*
Cc1ccc(C(=O)c2coc3ccc(O)c(Cl)c23)cc1,-23%,-83%,-28%,-1%,0,u
CC1(CN2CCCC2)CCC(NC(=O)C(c2ccccc2)c2ccccc2)C(C)(C)O1 (stereo not given),-5%,-26%,-19%,x,9,u
CCn1cc(/C=C/C(=O)c2ccc(O)cc2)c(C)n1,3%,5%,1%,-5%,-81*,0%
O=C(NC(Cc1ccccc1)C(=O)N1CCN(c2ccccc2O)CC1)c1ccccc1 (stereo not given),4%,-4%,u,-5%,-8,16µM*
Cc1ccc(C)c(CNC(=O)C2CCN(c3nc4ccccc4nc3C(F)(F)F)CC2)c1,u,-15%,u,x,x,u
C(=Cc1c[nH]c2ccccc12)c1ccc2ccccc2n1,43%,3%,u,413%,-26,u
NC(=O)c1cccc(-c2ccnc3c2CC(C(=O)Nc2ccc(Cl)cc2)O3)c1 (stereo not given),-4%,-38%,23µM*,x,-3,13µM*
Cc1cc(C2=CC(=O)C[C@H](c3ccc4c(c3)OCO4)C2)ccc1F,u,-19%,-18%,-9%,-51*,-28%
O=C(CN1CCN(S(=O)(=O)c2ccc(Br)cc2)CC1)N/N=C/c1ccncc1,-15%,3%,-8%,-2%,-4,-12%
CC1CCC/C(=N\NC(=O)COc2ccccc2Cl)C1 (stereo not given),2%,1%,3%,4%,18,1%
COc1cccc(S(=O)(=O)N(C)C[C@H]2OCc3cn(nn3)CCCC(=O)N([C@H](C)CO)C[C@@H]2C)c1,-4%,-47%,7%,x,28,11%
SMILES,TGFb inhibitor,HepG2 tox,TDP1 cell CPT,ASM inhibitor,IL-1B inflam inh,DT40 TDP1 no CPT
Cc1ccc(/C=N/NC(=O)c2cc3c(ccc4ccccc43)o2)o1,-19%,-18%,u,61%,-61*,u
Cc1cc(C)c(OCCCCCn2ccnc2)c(C)c1,-28%,-25%,u,-1%,28,15µM*
O=C(O)C(=Cc1ccncc1)c1cccc2ccccc12,3%,-4%,-4%,x,9,-16%
CC(C)c1ccc(CC(=O)N2CCC2(C)C(=O)Nc2ccc3c(c2)OCO3)cc1 (stereo not given),-18%,-22%,u,x,29,18µM*
CCOC(=O)Cc1csc(NC(=O)CSc2nnc(-c3ccc(NS(=O)(=O)CC)cc3)o2)n1,-9%,-3%,-28%,-1%,6,-6%
C[C@@H]1OC(OC2CC[C@@]3(C)C(CC[C@@]4(C)C3CC=C3C5CC(C)(C)CC[C@]5(C(=O)OC5OCC(O)[C@@H](O)[C@@H]5OC5O[C@@H](C)[C@H](O[C@H]6OC(CO)C(O)C(O)C6O)C(O)C5O)C(O)C[C@@]34C)C2(C)C)C(O)C(O)[C@H]1OC1OCC(O)C(O)[C@H]1O (stereo not given in full),x,x,15µM*,x,x,u
CC1CCCN(c2nc3c(c(=O)[nH]c(=O)n3C)n2CCSc2nc3ccccc3o2)C1 (stereo not given),-8%,-18%,-7%,-9%,12,-18%
COc1cccc2sc(N3CCN(C(=O)c4ccc([N+](=O)[O-])o4)CC3)nc12,u,-80%,21µM*,0%,-84*,18µM*
CCOC(=O)C(C)N1N=C(/C=C/c2ccc(OC)cc2)CCC1=O (stereo not given),11%,16%,u,-6%,4,13µM*
CCN(CC)C(=O)COC(=O)C1=NN(c2cc(C)ccc2C)C(=O)CC1,-6%,-4%,11%,1%,25,-1%
CC(C)CC(NC(=O)C(NC(=O)C(Cc1ccc(OCc2ccccc2)cc1)NC(=O)OC(C)(C)C)C(C)C)C(N)=O (stereo not given),-6%,-49%,u,3%,22,16µM*
CCOC(=O)c1c(NC(=O)c2noc(C)c2[N+](=O)[O-])sc(C(C)=O)c1C,-4%,-16%,u,-12%,u,u
COc1cc(-c2nc3ccccn3c2Nc2ccccc2C)ccc1O,31%,-34%,u,x,x,u
Cc1ccccc1C(=O)Nc1sc2c(c1C(=O)N1CCCCC1)CCC(C(C)(C)C)C2 (stereo not given),-7%,-17%,-15%,x,x,u
O=C(Cc1cccs1)NCCc1ccc(Cl)cc1,-4%,-1%,5%,-1%,-17,14%
